Screens deposited in PubChem BioAssay by National Center for Advancing Translational Sciences (NCATS).
Sampled rows, rich in hits. Any-hit rate of the full collection: about 7.4%.
Luc counter – Kinase-Glo luciferase inhibition (counter-screen); Kinase-Glo luciferase, ATP luminescence, 8 min; Potency, µM (series often up to 38.3 µM), for the others: at the top dose activity change, negative = inhibition, most hits filed as inhibitors; actives 0.28% (n = 200,000); AID 1379; also: % is scaled to controls: 0 for no effect and ±100 for the full control effect; nearly all actives have a fitted effect of over 60% in size
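Light output from Kinase-Glo luciferase with luciferin and 10 uM ATP in 50 mM imidazole pH 7.2, KCl, MgCl2, Tween 20, BSA; compound pin-delivered, 8-min ambient incubation, then luminescence read.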
ELG1 genotox – induces genotoxicity in HEK293T cells with luciferase-tagged ELG1; HEK293T ELG1-luciferase reporter, luminescence, 16 h; actives 1.3% (n = 330,000); Potency, µM (top dose mostly 46 µM), for inactives: at the top dose activity change, positive = activation, most hits filed as activators; also: % of control where 0% means no effect; nearly all actives have a fitted effect of over 60% in size
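Step 1: seed 2,000 HEK293T ELG1-luciferase cells per well. Step 2: add compound or DMSO, incubate 16 hr at 37 °C. Step 3: ONE-Glo, 30 min at room temperature, read luminescence.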
Rab9 prom act – activators of Rab9 promoter; Huh7 Rab9 promoter-luciferase reporter, luminescence, 24 h; actives 2.8% (n = 320,000); Potency, µM (doses to about 9.22 µM), without a hit: at the top dose activation, negative = inhibition, most hits filed as activators; AID 485297; also: % of control where 0% means no effect; nearly all actives have a fitted effect of over 60% in size
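Luminescence read-out: Huh7 cells stably expressing Rab9-luciferase, treated 24 h with compound at 37 °C, then lysed with luciferase reagent for 10 min at ambient before reading.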
NPC1 prom act – activates the NPC1 promoter; Huh7 NPC1 promoter luciferase reporter, 24 h; Potency, µM (top dose mostly 9.22 µM), for inactives: top-dose activation, actives largely listed as activators; actives 2.4% (n = 320,000); also: % of control where 0% means no effect; nearly all actives have a fitted effect of over 60% in size
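Readout is luciferase luminescence, reflecting NPC1 promoter activation in stably transfected Huh7 cells after 24 h compound exposure at 37 °C in reduced-serum medium with 10% FBS.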
SMN2 splice enh – increases expression of the SMN2 splice variant. actives 2.8% (n = 210,000). HEK293 SMN2-luciferase splicing reporter, luminescence, 30-36 h. Potency, µM (series often up to 46.1 µM), for inactives: top-dose activity change, positive = activation, usual class: activators; also: % of control where 0% means no effect; nearly all actives have a fitted effect of over 55% in size
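qHTS luciferase splicing reporter: luminescence rises when SMN2 exon 7 is included in transfected HEK293 cells. Compound exposure lasted 30-36 h at 37C, with 4.5 mM final sodium butyrate as control, followed by a ONE-Glo read.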
FLuc counter – counter-screen for miR-21 project: firefly luciferase inhibitors or activators; P08659; purified FLuc, Km substrates, luminescence inhibition; Potency, µM (top dose mostly 57.5 µM), inactives show at the top dose activity change, negative = inhibition, most hits filed as inhibitors; actives 6.9% (n = 360,000); AID 588342;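 also: plate controls were vehicle for no effect and reference inhibitor for full effect; nearly all actives have a fitted effect of over 55% in size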
Target sequence (P08659 whole entry, looked up): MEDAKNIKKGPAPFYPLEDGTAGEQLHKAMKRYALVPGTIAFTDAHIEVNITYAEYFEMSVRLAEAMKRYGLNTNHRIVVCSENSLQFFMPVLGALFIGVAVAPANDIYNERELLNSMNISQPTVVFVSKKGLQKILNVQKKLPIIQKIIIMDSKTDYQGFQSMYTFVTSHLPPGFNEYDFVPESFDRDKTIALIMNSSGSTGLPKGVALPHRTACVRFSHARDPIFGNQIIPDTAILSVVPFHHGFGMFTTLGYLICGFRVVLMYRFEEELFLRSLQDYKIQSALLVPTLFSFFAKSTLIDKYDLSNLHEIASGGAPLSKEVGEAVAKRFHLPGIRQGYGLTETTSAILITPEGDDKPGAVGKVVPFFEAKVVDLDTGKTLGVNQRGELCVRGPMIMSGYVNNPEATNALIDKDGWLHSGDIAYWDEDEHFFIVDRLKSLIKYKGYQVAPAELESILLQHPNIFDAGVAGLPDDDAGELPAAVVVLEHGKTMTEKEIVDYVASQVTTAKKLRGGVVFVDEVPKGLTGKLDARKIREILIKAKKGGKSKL
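Purified P. pyralis luciferase (10nM final) with 10uM D-luciferin and 10uM ATP (Km levels) in 50mM Tris acetate pH 7.5, 10mM Mg acetate, 0.01% Tween-20, 0.05% BSA; qHTS 6-point titration, ~60 µM downward; luminescence read.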
* marks the source's active call; other numbers are inactive results; ? = inconclusive; . = not tested or not shown; [ ] = dose if it differs, or a comment. Calls follow the shape of the dose curve; as a rule, active = well fitted curve in the direction sought with a large enough effect; inconclusive = small, poorly fitted or top-dose-only effect, or another doubt; inactive = no such curve, though single readings can be large; an effect the other way counts as inactive or inconclusive. Potency is read from the fitted curve at half-maximal effect.

SMILES	Luc counter	ELG1 genotox	Rab9 prom act	NPC1 prom act	SMN2 splice enh	FLuc counter
Cc1nnc(SCC(=O)c2ccc(Br)cc2)s1	-1%	-1%	17%	10%	-8%	17µM*
O=c1cc(-c2ccccc2)[nH]c2ccccc12	4%	0%	-8%	-4%	-5%	?
CCN(CC(=O)NCc1cccs1)C(=O)CCCOc1ccc(C(C)(C)C)cc1	.	-2%	-5%	0%	.	?
CC(C)n1nc(C(=O)OCn2nnc3ccccc3c2=O)c2ccccc2c1=O	5%	0%	8%	-3%	7%	1%
OC(Cc1cccnc1)(Cc1cccnc1)c1cc2ccccc2[nH]1	0%	-1%	2%	2%	1%	0%
COc1ccc(-c2nc(C#N)c(NCCc3ccccc3)o2)cc1	0%	11%	?	18%	?	?
C/C(=N\Nc1cccc2cccnc12)c1ccc(N)cc1	0%	?	2.2µM*	2.8µM*	11µM*	4.3µM*
CC1CCCC(C)N1C(=O)CSc1ccc(-c2ccc3c(c2)OCCO3)nn1 (configuration not stated)	.	-10%	13%	-4%	.	13µM*
Cc1ccc(N2CCN(C(=O)c3c(C)oc4ncnc(N5CCOCC5)c34)CC2)c(C)c1	.	.	.	.	.	-2%
O=C(NCc1ccccn1)c1ccc([N+](=O)[O-])cc1	-1%	-1%	-3%	-1%	-5%	-2%
Oc1ccc(/C=N/N2CCCCC2)cc1O	.	?	-3%[1.84 µM]	-22%	.	?
O=[N+]([O-])c1nn(-c2ccc3c(c2)OCCO3)n(O)c1=NCc1ccccc1Cl	-16%	?	?	?	13µM*	6µM*
O=c1oc(Nc2ccccc2F)nc2ccccc12	.	?	?	?	.	9.5µM*
CCOC(=O)C1CCN(c2nc3ccccc3nc2C(C#N)C(=O)NCCc2ccccc2)CC1 (configuration not stated)	-1%	27%	-3%	?	-7%	19µM*
CC(=O)Nc1ccc(C(=O)Nc2ccc3c(c2)OCCO3)cc1	.	?	5%	-2%	.	15µM*
COc1ccc(-n2c(C)cc(C(=O)Cn3nc(C(=O)O)c4ccccc4c3=O)c2C)cc1	-4%	-2%	1%	-1%	-28%	24µM*
Cc1cc(NC(=O)c2ccccc2C)n(-c2cccc(F)c2)n1	.	0%	3%	-2%	.	-4%
COC(=O)c1ccccc1NCC(=O)c1ccc(OC)cc1	.	7%	29%	?	.	?
COC(=O)c1cnc(N2CCN(c3ccc(OC)cc3)CC2)c2ccccc12	.	.	.	.	.	-10%
COc1ccc(NC(=O)c2sc(=S)[nH]c2N)cc1	-1%	11%	21%	2%	?	17µM*
Cc1c(C(=O)NCc2cccs2)oc2ccc(S(=O)(=O)N3CCOCC3)cc12	-6%	-4%	0%	2%	?	3%
Cc1cccc(Nc2nnc(SCc3cn4ccsc4n3)s2)c1	-9%	3%	-1%	1%	-9%	17µM*
COc1ccc2c(c1)CCc1c(C(=O)Nc3cc(OC)c(Cl)cc3OC)noc1-2	.	.	.	.	3%	-5%
C=CCN=c1scc(-c2ccccc2)n1/N=C/c1ccccn1	-1%	?	1.3µM*	2µM*	4.5µM*	2.4µM*
COc1ccccc1N1C(=O)S/C(=C\c2cc(C)n(C)c2C)C1=O	1%	?	2.5µM*	3.5µM*	14µM*	12µM*
SMILES	Luc counter	ELG1 genotox	Rab9 prom act	NPC1 prom act	SMN2 splice enh	FLuc counter
O=C(CSc1nc2ccc(Cl)cc2o1)NCc1ccc2c(c1)OCO2	2%	-1%	1%	14%	-2%	2%
CCCCCOc1ccc(CSc2ncn[nH]2)cc1	1%	?	2.5µM*	?	11µM*	12µM*
O=C(Nc1ccccc1)c1ccc(CSc2ncccn2)cc1	?	?	1µM*	1.1µM*	13µM*	3.4µM*
O=C(c1cc(-c2ccc(O)cc2)on1)N1CCN(c2ccccc2)CC1	.	-14%	7%	-1%	-18%	?
Cc1ccc(S(=O)(=O)c2nnn3c2nc(Nc2ccc(C(C)C)cc2)c2sccc23)cc1C	.	.	.	.	.	4%
CC(=O)Nc1ccc(NC(=O)/C=C/c2ccccc2)cc1	11%	-6%	6%	4%	7%	?
Cc1sc(NC(=O)c2oc3ccccc3c2C)c(C#N)c1C	5%	1%	20%	14%	0%	1%
CCn1nc(C(=O)OCC(=O)NCC(C)C)c2ccccc2c1=O	3%	3%	1%	-5%	-4%	-2%
COc1ccccc1CN1CCCC2(CCN(C(C)=O)CC2)C1	-2%	.	.	.	-9%	.
CCOc1ccc(-c2nnc(-c3ccccc3)o2)cc1	-16%	?	0.71µM*	1.6µM*	0.56µM*	1.1µM*
CCC(=O)Oc1ccc(-c2nc3ccccc3c(=O)o2)cc1	.	.	.	.	-5%	1.7µM*
O=S(=O)(c1ccccc1)N1c2cc(Cl)ccc2Oc2nc3ccccc3nc21	2%	5%	17%	7%	?	13µM*
CC(=O)c1ccc(S(=O)(=O)Nc2cccc(-c3ccc(N4CCCC4)nn3)c2)cc1	.	.	.	.	.	9.5µM*
COc1cc(OC)c(C(=O)OCC(=O)N(Cc2ccccc2)C(C)(C)C)cc1OC	-1%	-8%	-3%	0%	-4%	3%
O=C(CNc1ccccc1)N/N=C/c1cn(-c2ccccc2)nc1-c1ccccc1	1%	-4%	11%	-4%	-16%	-4%
C[C@@H]1CN([C@@H](C)CO)C(=O)c2cccc(NS(C)(=O)=O)c2O[C@H]1CN(C)CC1CCCCC1	.	2%	.	.	.	.
Cc1cccc(Nc2nnc(SCC(=O)NCc3cccs3)s2)c1	-3%	6%	11%	7%	5%	11µM*
Cc1cc(NC(=O)CSc2nc3c(sc4ccccc43)c(=O)n2CCCN2CCOCC2)n[nH]1	2%	7%	-20%	5%	35µM*	3%
COc1ccc(OC)c(CNC(=O)c2ccc(C)c(NC(=O)c3nsc4ccccc34)c2)c1	.	.	.	.	.	-5%
COC(=O)c1ccc(NC(=O)CCc2c(C)nn(-c3ccc(N4CCOCC4)nn3)c2C)cc1	.	.	.	.	.	19µM*
COc1ccc(OCC(=O)N/N=C/C=C/c2ccccc2)cc1	-5%	7%	-4%	1%	9%	4.8µM*
O=C(CN1CSCC1=O)N1CCN(S(=O)(=O)c2ccc(Cl)cc2)CC1	.	0%	-6%	-2%	.	3%
CCOc1ccccc1-c1cc(C(=O)N/N=C/c2ccc3c(c2)OCO3)c2ccccc2n1	-3%	2%	2%	1%	29%	-16%
